Results as given in publication PMC7862700, “An all-to-all approach to the identification of sequence-specific readers for epigenetic DNA modifications on cytosine”.

Tests used:
Test in all cases: DAPPL (digital affinity profiling via proximity ligation, sequencing); 10 mM Tris-HCl pH 7.5, 50 mM NaCl, 1 mM DTT, 4% glycerol, room temperature, 30 min; GST-TFs on glutathione beads, 16-mer random dsDNA library, 0.1% formaldehyde crosslink after washing; high values mean tight binding
Details in all cases: protein: recombinant; tags: N-terminal GST; dsDNA, one strand shown
[1] = target: T1, ERF (Homo sapiens, UniProt P50548 1-548)
T1 sequence: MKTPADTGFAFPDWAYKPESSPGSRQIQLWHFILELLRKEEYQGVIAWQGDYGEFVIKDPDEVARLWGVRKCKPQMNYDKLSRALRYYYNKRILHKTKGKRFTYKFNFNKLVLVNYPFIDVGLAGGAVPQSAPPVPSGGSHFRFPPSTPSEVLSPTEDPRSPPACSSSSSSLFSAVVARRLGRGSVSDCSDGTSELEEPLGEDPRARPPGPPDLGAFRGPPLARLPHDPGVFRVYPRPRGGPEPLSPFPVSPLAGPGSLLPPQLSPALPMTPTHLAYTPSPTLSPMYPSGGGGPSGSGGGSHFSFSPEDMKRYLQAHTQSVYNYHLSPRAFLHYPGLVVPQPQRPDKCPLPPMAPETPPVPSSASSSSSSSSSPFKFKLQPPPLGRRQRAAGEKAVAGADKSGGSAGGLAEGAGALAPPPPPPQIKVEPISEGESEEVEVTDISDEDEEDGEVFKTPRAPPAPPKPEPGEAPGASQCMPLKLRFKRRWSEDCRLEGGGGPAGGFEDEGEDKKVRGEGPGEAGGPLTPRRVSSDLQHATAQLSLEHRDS
In short: (§1)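 Sequencing on an Illumina NextSeq500 followed washing, crosslinking with 0.1% formaldehyde, proximity ligation (BsaI/T4 ligase, 1 h, 37 °C) and PCR amplification of pools that had been incubated for 30 min at room temperature with 200 nmole of a random double-stranded 16-mer DNA library in Tris/NaCl/DTT/glycerol buffer. Each pool held DNA-barcoded human transcription factors, expressed in yeast as GST fusions and captured on glutathione beads, plus a tag-only sample. Binding signal is a hexamer's read frequency for a factor divided by its frequency in the tag-only sample.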

[2] = target: T2, ETV3L (Homo sapiens, UniProt Q6ZN32 1-361)
T2 sequence: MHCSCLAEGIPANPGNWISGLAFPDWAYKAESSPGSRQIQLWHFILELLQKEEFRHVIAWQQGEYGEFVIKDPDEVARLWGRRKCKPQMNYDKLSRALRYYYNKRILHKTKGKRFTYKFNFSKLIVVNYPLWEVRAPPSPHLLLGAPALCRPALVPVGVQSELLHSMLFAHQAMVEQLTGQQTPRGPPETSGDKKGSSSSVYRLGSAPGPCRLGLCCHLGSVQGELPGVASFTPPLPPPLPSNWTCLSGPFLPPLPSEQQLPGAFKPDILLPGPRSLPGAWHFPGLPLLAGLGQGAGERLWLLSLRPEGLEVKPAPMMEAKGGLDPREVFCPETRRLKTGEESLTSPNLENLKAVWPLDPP
In short: as §1

[3] = target: T3, ETS2 (Homo sapiens, UniProt P15036 1-469)
T3 sequence: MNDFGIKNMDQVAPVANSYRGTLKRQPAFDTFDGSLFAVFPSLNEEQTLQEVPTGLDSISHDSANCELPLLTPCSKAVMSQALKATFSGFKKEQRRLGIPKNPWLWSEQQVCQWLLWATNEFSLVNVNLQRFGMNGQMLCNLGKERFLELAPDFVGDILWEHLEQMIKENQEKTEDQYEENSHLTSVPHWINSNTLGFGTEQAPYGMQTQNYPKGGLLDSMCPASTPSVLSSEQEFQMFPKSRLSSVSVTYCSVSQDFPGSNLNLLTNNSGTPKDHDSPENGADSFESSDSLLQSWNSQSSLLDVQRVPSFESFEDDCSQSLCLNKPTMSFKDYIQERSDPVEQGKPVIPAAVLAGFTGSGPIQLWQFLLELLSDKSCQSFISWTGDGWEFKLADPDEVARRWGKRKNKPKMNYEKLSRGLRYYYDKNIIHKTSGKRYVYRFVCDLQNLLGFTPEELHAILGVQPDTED
In short: as §1

[4] = target: T4, SPDEF (Homo sapiens, UniProt O95238 1-335)
T4 sequence: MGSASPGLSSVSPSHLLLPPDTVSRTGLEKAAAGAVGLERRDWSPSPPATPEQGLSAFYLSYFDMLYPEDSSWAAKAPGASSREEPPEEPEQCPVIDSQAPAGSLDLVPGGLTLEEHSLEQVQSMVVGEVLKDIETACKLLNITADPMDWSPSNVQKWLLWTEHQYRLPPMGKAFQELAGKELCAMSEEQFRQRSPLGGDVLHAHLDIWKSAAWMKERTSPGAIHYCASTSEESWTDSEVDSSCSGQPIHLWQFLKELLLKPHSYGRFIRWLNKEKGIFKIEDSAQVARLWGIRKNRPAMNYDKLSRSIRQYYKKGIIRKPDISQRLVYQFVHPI
In short: as §1

[5] = target: T5, ETV7 (Homo sapiens, UniProt Q9Y603 1-341)
T5 sequence: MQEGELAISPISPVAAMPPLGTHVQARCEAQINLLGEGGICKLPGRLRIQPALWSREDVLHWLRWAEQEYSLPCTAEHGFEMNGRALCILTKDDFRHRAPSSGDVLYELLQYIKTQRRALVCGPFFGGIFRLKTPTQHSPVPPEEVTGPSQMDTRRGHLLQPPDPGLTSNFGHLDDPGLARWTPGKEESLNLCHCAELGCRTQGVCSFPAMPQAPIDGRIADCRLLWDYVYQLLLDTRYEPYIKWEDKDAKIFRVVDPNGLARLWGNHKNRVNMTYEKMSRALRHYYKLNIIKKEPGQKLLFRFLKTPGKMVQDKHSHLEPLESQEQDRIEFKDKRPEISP
In short: as §1

[6] = target: T6, ELF5 (Homo sapiens, UniProt Q9UKW6-2 1-255)
T6 sequence: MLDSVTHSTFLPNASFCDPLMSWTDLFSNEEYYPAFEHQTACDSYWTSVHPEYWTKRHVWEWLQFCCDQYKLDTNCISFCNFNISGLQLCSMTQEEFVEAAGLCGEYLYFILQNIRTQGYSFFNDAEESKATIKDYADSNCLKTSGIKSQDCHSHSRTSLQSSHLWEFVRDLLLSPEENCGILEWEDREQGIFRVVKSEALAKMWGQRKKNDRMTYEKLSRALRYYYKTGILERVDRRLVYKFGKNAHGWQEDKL
In short: as §1

[7] = target: T7, ETV3 (Homo sapiens, UniProt P41162-2 1-143)
T7 sequence: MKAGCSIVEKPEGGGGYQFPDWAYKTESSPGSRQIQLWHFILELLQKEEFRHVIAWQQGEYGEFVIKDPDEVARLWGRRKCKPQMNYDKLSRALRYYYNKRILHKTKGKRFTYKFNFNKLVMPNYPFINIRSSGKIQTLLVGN
In short: as §1

[8] = target: ETV6 (Homo sapiens, UniProt P41212 1-452)
Chain of ETV6 (P41212 whole entry): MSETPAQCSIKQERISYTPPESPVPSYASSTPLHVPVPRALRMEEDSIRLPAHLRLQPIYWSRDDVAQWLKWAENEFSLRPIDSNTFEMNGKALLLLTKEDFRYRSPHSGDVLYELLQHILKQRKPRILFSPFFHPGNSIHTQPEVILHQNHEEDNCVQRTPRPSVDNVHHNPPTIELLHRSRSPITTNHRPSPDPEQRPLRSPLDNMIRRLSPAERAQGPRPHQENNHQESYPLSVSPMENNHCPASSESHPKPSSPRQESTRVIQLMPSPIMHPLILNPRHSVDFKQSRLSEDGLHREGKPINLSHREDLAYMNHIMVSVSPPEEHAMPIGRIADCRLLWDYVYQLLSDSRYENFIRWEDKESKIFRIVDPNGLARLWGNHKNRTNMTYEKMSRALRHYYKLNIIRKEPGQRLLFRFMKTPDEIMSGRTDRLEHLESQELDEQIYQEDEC
In short: as §1

Row | Sequence | binding signal [1] | binding signal [2] | binding signal [3] | binding signal [4] | binding signal [5] | binding signal [6] | binding signal [7] | binding signal [8]
1 | TCCGTA | 1.43 fold enrichment (6-mer frequency, TF over GST control) | 1.53 fold enrichment (6-mer frequency, TF over GST control) | 1.57 fold enrichment (6-mer frequency, TF over GST control) | 1.79 fold enrichment (6-mer frequency, TF over GST control) | 1.37 fold enrichment (6-mer frequency, TF over GST control) | 2.03 fold enrichment (6-mer frequency, TF over GST control) | 1.71 fold enrichment (6-mer frequency, TF over GST control) | 1.54 fold enrichment (6-mer frequency, TF over GST control)
2 | GCCTTA | 1.15 fold enrichment (6-mer frequency, TF over GST control) | 1.04 fold enrichment (6-mer frequency, TF over GST control) | 1.15 fold enrichment (6-mer frequency, TF over GST control) | 1.12 fold enrichment (6-mer frequency, TF over GST control) | 1.18 fold enrichment (6-mer frequency, TF over GST control) | 1.14 fold enrichment (6-mer frequency, TF over GST control) | 1.08 fold enrichment (6-mer frequency, TF over GST control) | 1.07 fold enrichment (6-mer frequency, TF over GST control)
3 | ATTGGT | 1.21 fold enrichment (6-mer frequency, TF over GST control) | 1.24 fold enrichment (6-mer frequency, TF over GST control) | 1.34 fold enrichment (6-mer frequency, TF over GST control) | 1.26 fold enrichment (6-mer frequency, TF over GST control) | 1.27 fold enrichment (6-mer frequency, TF over GST control) | 1.19 fold enrichment (6-mer frequency, TF over GST control) | 1.24 fold enrichment (6-mer frequency, TF over GST control) | 1.13 fold enrichment (6-mer frequency, TF over GST control)
4 | CTGGCT | 1.43 fold enrichment (6-mer frequency, TF over GST control) | 1.3 fold enrichment (6-mer frequency, TF over GST control) | 1.19 fold enrichment (6-mer frequency, TF over GST control) | 1.23 fold enrichment (6-mer frequency, TF over GST control) | 1.38 fold enrichment (6-mer frequency, TF over GST control) | 1.19 fold enrichment (6-mer frequency, TF over GST control) | 1.18 fold enrichment (6-mer frequency, TF over GST control) | 1.18 fold enrichment (6-mer frequency, TF over GST control)
5 | AAAACA | 1.26 fold enrichment (6-mer frequency, TF over GST control) | 1.32 fold enrichment (6-mer frequency, TF over GST control) | 1.38 fold enrichment (6-mer frequency, TF over GST control) | 1.29 fold enrichment (6-mer frequency, TF over GST control) | 1.34 fold enrichment (6-mer frequency, TF over GST control) | 1.34 fold enrichment (6-mer frequency, TF over GST control) | 1.31 fold enrichment (6-mer frequency, TF over GST control) | 1.27 fold enrichment (6-mer frequency, TF over GST control)
6 | ATGAAC | 1.26 fold enrichment (6-mer frequency, TF over GST control) | 1.28 fold enrichment (6-mer frequency, TF over GST control) | 1.29 fold enrichment (6-mer frequency, TF over GST control) | 1.18 fold enrichment (6-mer frequency, TF over GST control) | 1.2 fold enrichment (6-mer frequency, TF over GST control) | 1.29 fold enrichment (6-mer frequency, TF over GST control) | 1.28 fold enrichment (6-mer frequency, TF over GST control) | 1.24 fold enrichment (6-mer frequency, TF over GST control)
7 | TGTTAT | 1.47 fold enrichment (6-mer frequency, TF over GST control) | 1.49 fold enrichment (6-mer frequency, TF over GST control) | 1.34 fold enrichment (6-mer frequency, TF over GST control) | 1.41 fold enrichment (6-mer frequency, TF over GST control) | 1.24 fold enrichment (6-mer frequency, TF over GST control) | 1.36 fold enrichment (6-mer frequency, TF over GST control) | 1.32 fold enrichment (6-mer frequency, TF over GST control) | 1.39 fold enrichment (6-mer frequency, TF over GST control)
8 | TCCAAT | 1.13 fold enrichment (6-mer frequency, TF over GST control) | 1.22 fold enrichment (6-mer frequency, TF over GST control) | 1.2 fold enrichment (6-mer frequency, TF over GST control) | 1.2 fold enrichment (6-mer frequency, TF over GST control) | 1.33 fold enrichment (6-mer frequency, TF over GST control) | 1.15 fold enrichment (6-mer frequency, TF over GST control) | 1.2 fold enrichment (6-mer frequency, TF over GST control) | 1.22 fold enrichment (6-mer frequency, TF over GST control)
9 | GCTAGC | 1.2 fold enrichment (6-mer frequency, TF over GST control) | 1.35 fold enrichment (6-mer frequency, TF over GST control) | 1.2 fold enrichment (6-mer frequency, TF over GST control) | 1.13 fold enrichment (6-mer frequency, TF over GST control) | 1.24 fold enrichment (6-mer frequency, TF over GST control) | 1.15 fold enrichment (6-mer frequency, TF over GST control) | 1.16 fold enrichment (6-mer frequency, TF over GST control) | 1.09 fold enrichment (6-mer frequency, TF over GST control)
10 | GTCTCG | 1.29 fold enrichment (6-mer frequency, TF over GST control) | 1.29 fold enrichment (6-mer frequency, TF over GST control) | 1.37 fold enrichment (6-mer frequency, TF over GST control) | 1.09 fold enrichment (6-mer frequency, TF over GST control) | 1.28 fold enrichment (6-mer frequency, TF over GST control) | 1.26 fold enrichment (6-mer frequency, TF over GST control) | 1.33 fold enrichment (6-mer frequency, TF over GST control) | 1.32 fold enrichment (6-mer frequency, TF over GST control)
11 | GCTCAA | 1.08 fold enrichment (6-mer frequency, TF over GST control) | 1.13 fold enrichment (6-mer frequency, TF over GST control) | 1.11 fold enrichment (6-mer frequency, TF over GST control) | 1.04 fold enrichment (6-mer frequency, TF over GST control) | 1.16 fold enrichment (6-mer frequency, TF over GST control) | 1 fold enrichment (6-mer frequency, TF over GST control) | 1.04 fold enrichment (6-mer frequency, TF over GST control) | 1.1 fold enrichment (6-mer frequency, TF over GST control)
12 | TGGCAT | 1.11 fold enrichment (6-mer frequency, TF over GST control) | 1.1 fold enrichment (6-mer frequency, TF over GST control) | 1.14 fold enrichment (6-mer frequency, TF over GST control) | 1.09 fold enrichment (6-mer frequency, TF over GST control) | 1.1 fold enrichment (6-mer frequency, TF over GST control) | 1.06 fold enrichment (6-mer frequency, TF over GST control) | 1.23 fold enrichment (6-mer frequency, TF over GST control) | 1.25 fold enrichment (6-mer frequency, TF over GST control)
13 | TGCTCC | 1.42 fold enrichment (6-mer frequency, TF over GST control) | 1.45 fold enrichment (6-mer frequency, TF over GST control) | 1.45 fold enrichment (6-mer frequency, TF over GST control) | 1.74 fold enrichment (6-mer frequency, TF over GST control) | 1.63 fold enrichment (6-mer frequency, TF over GST control) | 1.37 fold enrichment (6-mer frequency, TF over GST control) | 1.37 fold enrichment (6-mer frequency, TF over GST control) | 1.34 fold enrichment (6-mer frequency, TF over GST control)
14 | ATCTGG | 1.25 fold enrichment (6-mer frequency, TF over GST control) | 1.2 fold enrichment (6-mer frequency, TF over GST control) | 1.11 fold enrichment (6-mer frequency, TF over GST control) | 1.06 fold enrichment (6-mer frequency, TF over GST control) | 1.14 fold enrichment (6-mer frequency, TF over GST control) | 1.11 fold enrichment (6-mer frequency, TF over GST control) | 1.16 fold enrichment (6-mer frequency, TF over GST control) | 1.1 fold enrichment (6-mer frequency, TF over GST control)
15 | AATCCC | 1.44 fold enrichment (6-mer frequency, TF over GST control) | 1.29 fold enrichment (6-mer frequency, TF over GST control) | 1.25 fold enrichment (6-mer frequency, TF over GST control) | 1.36 fold enrichment (6-mer frequency, TF over GST control) | 1.23 fold enrichment (6-mer frequency, TF over GST control) | 1.4 fold enrichment (6-mer frequency, TF over GST control) | 1.26 fold enrichment (6-mer frequency, TF over GST control) | 1.42 fold enrichment (6-mer frequency, TF over GST control)
